PubChem BioAssay AID1159580 (chemical genetic matrix, 2015)
Hit rate of the full screen: of about 5,500 compounds, about 2,000 (36%) were called active. Roughly 18% stayed inconclusive and do not appear here. Rule as the data show it: active = normalized growth mostly below about 0.91 (no sharp cut-off); inconclusive = no clear call, values can overlap the other calls; inactive = mostly above about 0.92. The list shows a part of the results.

Assay: chemical genetic growth profiling, strain panel (AID 1159580);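 also: tested at 20 µM; growth read once vehicle control cultures reached saturation at 30 °C; 1 = growth at the plate median or of vehicle wells; lower values mean less growth of the strain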
Conditions: S. cerevisiae deletion strains, growth OD
[1] = locus YDL101C, strain DUN1, hits give low values
[2] = locus YHR030C, strain SLT2, hits give low values
[3] = locus YHR079C, strain IRE1, hits give low values
[4] = locus YJL095W, strain BCK1, hits give low values
[5] = locus YJR066W, strain TOR1, hits give low values
[6] = locus YLR113W, strain HOG1, hits give low values
[7] = locus YNL183C, strain NPR1, hits give low values
[8] = locus YOR231W, strain MKK1, hits give low values
[9] = locus YPL256C, strain CLN2, hits give low values
[10] = locus YDR150W, strain NUM1, hits give low values
[11] = locus YGR078C, strain PAC10, hits give low values
[12] = locus YJL187C, strain SWE1, hits give low values
[13] = locus YMR263W, strain SAP30, hits give low values
[14] = locus YNL322C, strain KRE1, hits give low values
[15] = locus YPL055C, strain LGE1, hits give low values
[16] = locus YPL241C, strain CIN2, hits give low values
[17] = locus YAL040C, strain CLN3, hits give low values
[18] = locus YER002W, strain NOP16, hits give low values
[19] = locus YNL175C, strain NOP13, hits give low values
[20] = locus YNL197C, strain WHI3, hits give low values
[21] = locus YNL224C, strain SQS1, hits give low values
[22] = locus YOR083W, strain WHI5 (second series), hits give low values

Measured: normalized growth

FC(F)(F)c1ccc(NC(=S)Nc2ccc(C(F)(F)F)cc2Cl)c(Cl)c1
inactive: locus YAR019C, strain CDC15, hits give low values 0.964 | locus YBL105C, strain PKC1, hits give low values 0.969 | locus YBR135W, strain CKS1, hits give low values 0.955 | locus YBR136W, strain MEC1, hits give low values 0.969 | locus YBR160W, strain CDC28, hits give low values 0.948 | locus YDL017W, strain CDC7, hits give low values 0.965 | locus YDL028C, strain MPS1, hits give low values 0.952 | [1] 0.993 | locus YDL108W, strain KIN28, hits give low values 0.946 | locus YDL132W, strain cdc53, hits give low values 0.949 | locus YDL214C, strain PRR2, hits give low values 0.921 | locus YDR052C, strain DBF4, hits give low values 0.979 | locus YDR054C, strain cdc34, hits give low values 0.976 | locus YDR226W, strain ADK1, hits give low values 0.936 | locus YDR477W, strain SNF1, hits give low values 0.938 | locus YER123W, strain YCK3, hits give low values 0.902 | locus YER133W, strain GLC7, hits give low values 0.933 | locus YFL009W, strain cdc4, hits give low values 0.921 | locus YFL029C, strain CAK1, hits give low values 0.968 | locus YFR003C, strain YPI1, hits give low values 0.955 | locus YFR019W, strain FAB1, hits give low values 0.932 | locus YFR028C, strain CDC14, hits give low values 0.953 | locus YGR040W, strain KSS1, hits give low values 0.929 | locus YGR052W, strain FMP48, hits give low values 0.937 | locus YGR092W, strain DBF2, hits give low values 0.911 | [3] 0.948 | locus YHR082C, strain KSP1, hits give low values 0.926 | locus YHR205W, strain SCH9, hits give low values 0.919 | locus YIL147C, strain SLN1, hits give low values 0.962 | [4] 0.919 | locus YJL128C, strain PBS2, hits give low values 0.956 | locus YJL157C, strain FAR1, hits give low values 0.928 | locus YJR016C, strain ILV3, hits give low values 0.966 | locus YJR066W, strain TOR1 (second series), hits give low values 0.95 | [5] 0.886 | locus YKL048C, strain ELM1, hits give low values 0.946 | locus YKL067W, strain YNK1, hits give low values 0.907 | locus YKL101W, strain HSL1, hits give low values 0.898 | locus YKL193C, strain SDS22, hits give low values 0.954 | locus YKL203C, strain TOR2, hits give low values 1.03 | locus YLR133W, strain CKI1, hits give low values 0.923 | locus YLR403W, strain SFP1, hits give low values 0.949 | locus YML070W, strain DAK1, hits give low values 0.902 | locus YMR001C, strain CDC5, hits give low values 0.961 | locus YMR205C, strain PFK2 (second series), hits give low values 0.929 | locus YMR277W, strain FCP1, hits give low values 0.944 | locus YNL006W, strain LST8, hits give low values 0.961 | locus YNL020C, strain ARK1, hits give low values 0.887 | locus YNL161W, strain CBK1, hits give low values 0.967 | [7] 0.929 | locus YNL207W, strain RIO2, hits give low values 0.948 | locus YNL222W, strain SSU72, hits give low values 0.95 | locus YNL307C, strain MCK1 (second series), hits give low values 0.888 | locus YOL078W, strain AVO1, hits give low values 0.955 | locus YOL136C, strain PFK27, hits give low values 0.908 | locus YOR061W, strain CKA2, hits give low values 0.911 | locus YOR119C, strain RIO1, hits give low values 0.954 | [8] 0.92 | locus YOR329C, strain SCD5, hits give low values 0.971 | locus YPL031C, strain PHO85, hits give low values 0.945 | locus YPL153C, strain RAD53, hits give low values 0.927 | locus YPL204W, strain HRR25, hits give low values 0.916 | locus YPL209C, strain IPL1, hits give low values 0.972 | [9] 0.929 | locus YPR025C, strain CCL1, hits give low values 0.966 | locus YPR106W, strain ISR1, hits give low values 0.956 | locus YPR111W, strain DBF20, hits give low values 0.929 | strain NNK1, hits give low values 0.959 | strain TSCII, hits give low values 0.97
active: [2] 0.83 | [6] 0.836

CC(=O)NN(C)c1ccc(C(F)(F)F)cc1[N+](=O)[O-]
inactive: locus YAL013W, strain DEP1, hits give low values 1.01 | locus YBR229C, strain ROT2, hits give low values 1.01 | [1] 1 | [10] 0.991 | locus YEL061C, strain CIN8, hits give low values 1.02 | [11] 1 | [2] 1.11 | locus YHR087W, strain rtc3, hits give low values 1.01 | [12] 1.02 | locus YJR043C, strain POL32, hits give low values 1.01 | locus YJR075W, strain HOC1, hits give low values 1 | locus YKL190W, strain CNB1, hits give low values 1.01 | locus YLR039C, strain RIC1, hits give low values 1 | locus YLR058C, strain SHM2 (second series), hits give low values 1.01 | locus YLR085C, strain ARP6, hits give low values 1.04 | locus YLR262C, strain YPT6, hits give low values 0.986 | locus YML094W, strain GIM5, hits give low values 1.02 | locus YMR219W, strain ESC1, hits give low values 1.01 | [13] 1.01 | locus YNL153C, strain GIM3, hits give low values 1.01 | locus YNL298W, strain CLA4 (second series), hits give low values 1.01 | [14] 1.01 | locus YNR030W, strain Alg12, hits give low values 1.02 | [15] 0.989 | [16] 1.02 | locus YPR135W, strain CTF4, hits give low values 1.07

O=C1C=CC(=O)C=C1
inactive: [17] 0.986 | [18] 1 | [11] 0.912 | [13] 1 | locus YMR307W, strain GAS1, hits give low values 1.04 | [19] 1.02 | [20] 1.05 | [21] 1 | [14] 0.99 | [22] 1.01 | [15] 0.979

CC(=O)O[C@H]1CC2(C)[C@@H](C[C@@H](O)[C@H]3[C@@]4(C)CC[C@@H](O)[C@@H](C)[C@@H]4CC[C@@]32C)C1=C(CCC=C(C)C)C(=O)O (stereo not given in full)
inactive: [17] 1.02 | locus YCL061C, strain MRC1 (second series), hits give low values 1.01 | [10] 1.02 | locus YDR363W, strain ESC2, hits give low values 1.02 | [18] 1.04 | [11] 1.03 | [19] 1 | [20] 1 | [21] 0.974 | [14] 1.01 | [22] 0.996 | [16] 1.01

COc1cc(OC)c2c(=O)c(-c3ccc4c(c3)OCO4)coc2c1
inactive: locus YAL021C, strain ccr4, hits give low values 1.01 | locus YAL026C, strain drs2, hits give low values 0.982 | locus YAL030W, strain snc1, hits give low values 0.977 | locus YBL061C, strain skt5, hits give low values 0.979 | locus YBR009C, strain hhf1, hits give low values 0.984 | locus YBR023C, strain chs3, hits give low values 0.989 | locus YBR171W, strain sec66, hits give low values 0.969 | locus YBR231C, strain swc5, hits give low values 1 | locus YBR279W, strain paf1, hits give low values 0.992 | locus YCL011C, strain gbp2, hits give low values 0.981 | locus YCL016C, strain dcc1, hits give low values 0.986 | locus YCL061C, strain MRC1, hits give low values 0.996 | locus YCL069W, strain vba3, hits give low values 0.983 | locus YCR088W, strain abp1, hits give low values 0.979 | locus YDL005C, strain med2, hits give low values 0.997 | locus YDL040C, strain nat1, hits give low values 0.981 | locus YDR001C, strain nth1, hits give low values 0.98 | locus YDR069C, strain doa4, hits give low values 0.998 | locus YDR137W, strain rgp1, hits give low values 1.01 | locus YDR159W, strain sac3, hits give low values 1.01 | locus YDR195W, strain ref2 0.988 | locus YDR297W, strain sur2, hits give low values 0.989 | locus YDR334W, strain swr1, hits give low values 0.991 | locus YDR335W, strain msn5, hits give low values 1 | locus YDR392W, strain spt3, hits give low values 0.802 | locus YEL003W, strain gim4, hits give low values 0.992 | locus YEL037C, strain rad23, hits give low values 0.993 | locus YEL061C, strain CIN8 (second series), hits give low values 0.986 | locus YER015W, strain faa2, hits give low values 1 | locus YER016W, strain bim1, hits give low values 0.987 | locus YER111C, strain swi4, hits give low values 1.01 | locus YER155C, strain BEM2 (second series), hits give low values 0.942 | locus YFR010W, strain ubp6, hits give low values 1 | locus YGL167C, strain pmr1, hits give low values 0.984 | locus YGL173C, strain kem1, hits give low values 0.985 | locus YGL227W, strain vid30, hits give low values 0.978 | locus YGL240W, strain doc1, hits give low values 1.02 | locus YGL253W, strain hxk2, hits give low values 0.977 | locus YHR013C, strain ard1, hits give low values 0.971 | locus YHR027C, strain rpn1, hits give low values 1 | [2] 1.05 | [3] 1.05 | locus YHR142W, strain chs7, hits give low values 0.931 | locus YJL092W, strain hpr5, hits give low values 0.978 | locus YJL095W, strain BCK1 (second series), hits give low values 0.984 | [4] 1.03 | locus YJL115W, strain asf1, hits give low values 0.992 | locus YJL129C, strain trk1, hits give low values 0.918 | locus YJL154C, strain vps35, hits give low values 0.991 | locus YJL164C, strain tpk1, hits give low values 0.98 | locus YJL166W, strain qcr8, hits give low values 0.99 | [12] 0.996 | [5] 0.99 | locus YKL160W, strain elf1, hits give low values 0.991 | locus YKR026C, strain gcn3, hits give low values 0.98 | locus YKR091W, strain srl3, hits give low values 0.986 | locus YLL001W, strain dnm1, hits give low values 0.977 | locus YLL026W, hits give low values 0.985 | locus YLL041C, strain sdh2, hits give low values 0.99 | locus YLR027C, strain aat2, hits give low values 0.979 | [6] 1.08 | locus YLR221C, strain rsa3, hits give low values 0.961 | locus YLR258W, strain gsy2, hits give low values 0.976 | locus YLR262C, strain YPT6 (second series), hits give low values 1.04 | locus YLR320W, strain mms22, hits give low values 0.964 | locus YLR342W, strain FKS1, hits give low values 0.983 | locus YLR357W, strain rsc2, hits give low values 0.987 | locus YLR370C, strain arc18, hits give low values 0.99 | locus YLR384C, strain iki3, hits give low values 0.99 | locus YML120C, strain ndi1, hits give low values 0.967 | locus YMR058W, strain fet3, hits give low values 0.983 | locus YMR125W, strain sto1, hits give low values 0.989 | locus YMR129W, hits give low values 0.981 | locus YMR205C, strain PFK2, hits give low values 0.962 | locus YMR231W, strain pep5, hits give low values 0.987 | locus YNL071W, strain lat1, hits give low values 0.954 | [7] 0.984 | locus YNL209W, strain ssb2, hits give low values 0.985 | locus YNL248C, strain rpa49, hits give low values 1.02 | locus YNL322C, strain KRE1 (second series), hits give low values 0.983 | locus YNR049C, strain mso1, hits give low values 0.995 | locus YOR001W, strain rrp6, hits give low values 0.994 | locus YOR070C, strain gyp1, hits give low values 0.999 | locus YOR080W, strain dia2, hits give low values 1 | locus YOR083W, strain WHI5, hits give low values 0.98 | locus YOR106W, strain vam3, hits give low values 0.986 | [8] 1.07 | locus YOR265W, strain rbl2, hits give low values 0.99 | locus YOR270C, strain vph1, hits give low values 0.922 | locus YOR290C, strain snf2, hits give low values 0.957 | locus YPL051W, strain arl3, hits give low values 1.01 | locus YPL078C, strain atp4, hits give low values 0.983 | locus YPL106C, strain sse1, hits give low values 0.987 | locus YPL240C, strain hsp82, hits give low values 0.984 | [9] 1.05
